About 83,000 compounds went through this panel and 20% of them were active in at least one assay; those are over-represented in the sample as a whole.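 Interpretation: 100, growth as untreated; towards 0, rising growth inhibition; 0, no net growth; 0 to -100, cell death. Compounds scoring below 10 were considered active.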 Unmarked numbers belong to inactive results. Calls of active or inactive are those of the source.

Among the test systems are SR leukemia; RPMI-8226 leukemia; OVCAR-8 ovarian; OVCAR-5 ovarian; OVCAR-4 ovarian; SK-OV-3 ovarian; IGROV1 ovarian; HS 578T breast; NCI/ADR-RES ovarian.
What all share (assay): NCI-60 one-dose screen, 48 h (100 = growth as untreated, 0 = no growth, -100 = all killed)
Common to all, as to details: 10 µM unless noted

With `CCOP(=O)(OCC)OC[C@]12CCC(C)(C)C[C@H]1C1=CC[C@@H]3[C@@]4(C)CC[C@H](OP(=O)(OCC)OCC)C(C)(C)[C@@H]4CC[C@@]3(C)[C@]1(C)CC2`, the growth in the test on SR leukemia was 35%; in the test with RPMI-8226 leukemia it was 5.23% (active); in the test with OVCAR-8 ovarian, 60.4%; in the test with OVCAR-5 ovarian, 75.2%; in the test on OVCAR-4 ovarian it was 65.9%; in the test with SK-OV-3 ovarian, 73.2%. Further, the figures for the growth in the test on IGROV1 ovarian, in the test with HS 578T breast and in the test with NCI/ADR-RES ovarian were 68.1%, 83.2% and 65.8%, respectively.
As to `Cc1ccc(C(=O)CSc2nnc(-c3ccc(-c4ccc(Cl)cc4)nc3C)o2)cc1`, the growth in the test on SR leukemia was 96.5%; in the test with RPMI-8226 leukemia, 96.7%; with OVCAR-8 ovarian, 107%; in the test with OVCAR-5 ovarian it was 102%; with OVCAR-4 ovarian, 101%; with SK-OV-3 ovarian, 98.1%. Besides, the growth is 91.6% with IGROV1 ovarian, 102% in the test on HS 578T breast and 100% in the test with NCI/ADR-RES ovarian.
As for `O=C(/C=C/c1cccc(C(F)(F)F)c1)Nc1cccc(C(F)(F)F)c1`, the growth in the test on SR leukemia is 68.6%; in the test with RPMI-8226 leukemia, 24.4%; with OVCAR-8 ovarian, 33%; in the test with OVCAR-5 ovarian it was 95.4%; in the test on OVCAR-4 ovarian, 47.7%; with SK-OV-3 ovarian it was 79.3%. For the same compound, the growth is 53% in the test with IGROV1 ovarian, 93% with HS 578T breast and 46.4% with NCI/ADR-RES ovarian.
As to `CC(C)(C)OC(=O)Nc1ccc(-c2cccc(Oc3ccc4nnc(Cl)n4n3)c2)cc1`, the growth with SR leukemia was 36%; in the test on RPMI-8226 leukemia, 43.2%; in the test with OVCAR-8 ovarian, 71.3%; in the test with OVCAR-5 ovarian, 100%; in the test with OVCAR-4 ovarian, 63.7%; with SK-OV-3 ovarian it was 95.5%. For the same compound, the growth in the test with IGROV1 ovarian is 98.8%; with HS 578T breast it was 94.5%; with NCI/ADR-RES ovarian it was 70.8%.
For `Clc1ccc2[nH]cc(-c3nn4cc(-c5cccnc5)nc4s3)c2c1`, the growth in the test on SR leukemia is 109%; in the test with RPMI-8226 leukemia, 86.9%; with OVCAR-8 ovarian it was 103%; in the test on OVCAR-5 ovarian it was 108%; in the test on OVCAR-4 ovarian it was 105%; in the test with SK-OV-3 ovarian it was 91%. Besides, the figures for the growth in the test with IGROV1 ovarian, with HS 578T breast and with NCI/ADR-RES ovarian were 87.9%, 93.6% and 102%, respectively.
Regarding `CN1CCN(Cc2ccc(/C=N/Nc3ccnc4cc(Cl)ccc34)cc2)CC1`, the growth is 2.66% (active) in the test with SR leukemia; 46.7% in the test on RPMI-8226 leukemia; 80.1% in the test on OVCAR-8 ovarian; 102% with OVCAR-5 ovarian; 83% with OVCAR-4 ovarian; 107% with SK-OV-3 ovarian. The growth was 69.2% in the test on IGROV1 ovarian, 89.3% in the test on HS 578T breast and 87% in the test on NCI/ADR-RES ovarian.
Turning to `O=C(/C=C/c1ccccc1Cl)Nc1ncc(Cc2cc(Cl)ccc2Cl)s1`, the growth was 14.3% with SR leukemia; 19.7% in the test on RPMI-8226 leukemia; 36.9% with OVCAR-8 ovarian; 56% with OVCAR-5 ovarian; 53.8% in the test with OVCAR-4 ovarian; 43.7% with SK-OV-3 ovarian. Besides, the growth was 19.4% with IGROV1 ovarian, 5.7% (active) in the test with HS 578T breast and 17.9% in the test on NCI/ADR-RES ovarian.
For the compound `CCCCCCNC(=O)Oc1ccc(/C(=C(/C)c2ccc(OC)cc2)c2ccc(OCCN3CCCCCC3)cc2)cc1`, the growth was -6.81% (active) in the test with SR leukemia; -2.43% (active) with RPMI-8226 leukemia; 41.8% with OVCAR-8 ovarian; 61.1% with OVCAR-5 ovarian; 47.1% in the test on OVCAR-4 ovarian; 66.1% in the test on SK-OV-3 ovarian. For the same compound, the growth in the test on IGROV1 ovarian is 47%; in the test on HS 578T breast, 9.93% (active); in the test with NCI/ADR-RES ovarian it was 48.2%.
Consider `C/C(=N\NC(=O)/C=C/CC(=O)O)c1nnn(-c2ccc([N+](=O)[O-])cc2)c1C`, for which the growth is 95.4% with SR leukemia; 101% in the test on RPMI-8226 leukemia; 101% in the test on OVCAR-8 ovarian; 108% in the test with OVCAR-5 ovarian; 106% in the test with OVCAR-4 ovarian; 106% in the test on SK-OV-3 ovarian. For the same compound, the growth in the test on IGROV1 ovarian is 103%; with HS 578T breast, 116%; in the test on NCI/ADR-RES ovarian, 102%.
On to `CN1CC[C@@H]2[C@@]3(C)CC[C@H](O)C(C)(C)[C@@H]3CC[C@@]2(C)[C@]2(C)CC[C@@]3(CO)CCC(C)(C)C[C@@H]3C12` (stereo partly specified), for which the growth was 30.2% in the test on SR leukemia; 74.6% in the test with RPMI-8226 leukemia; 97.2% in the test with OVCAR-8 ovarian; 91.7% with OVCAR-5 ovarian; 96.7% in the test on OVCAR-4 ovarian; 108% with SK-OV-3 ovarian. For the same compound, the figures for the growth in the test on IGROV1 ovarian, with HS 578T breast and with NCI/ADR-RES ovarian were 94.8%, 79.2% and 96.8%, respectively.
On to `C1=CC(c2nn3c(-c4ccccc4)nnc3s2)=Cc2ccccc2O1`, for which the growth in the test with SR leukemia is 11.9%; in the test with RPMI-8226 leukemia, 35.6%; in the test with OVCAR-8 ovarian, 65.5%; in the test with OVCAR-5 ovarian, 87.6%; with OVCAR-4 ovarian it was 73.7%; with SK-OV-3 ovarian, 106%. Further, the growth in the test with IGROV1 ovarian is 64.3%; in the test on HS 578T breast, 61.1%; in the test with NCI/ADR-RES ovarian, 85.2%.
In the case of `O=C(/C=C/c1ccc(F)cc1)Nc1cccc2cccnc12`, the growth in the test on SR leukemia was 103%; in the test with RPMI-8226 leukemia it was 94.2%; in the test with OVCAR-8 ovarian, 106%; in the test with OVCAR-5 ovarian it was 104%; with OVCAR-4 ovarian, 93.3%; in the test on SK-OV-3 ovarian it was 90.2%. In addition, the results for the growth with IGROV1 ovarian, with HS 578T breast and with NCI/ADR-RES ovarian were 71.8%, 112% and 102%, respectively.
Take `O=[N+]([O-])c1ccc(NC(=S)NNC(=S)Nc2ccc(Br)cc2)cc1`: the growth in the test with SR leukemia is 79.4%; in the test on RPMI-8226 leukemia, 79.4%; in the test with OVCAR-8 ovarian, 98.6%; in the test on OVCAR-5 ovarian, 91.4%; with OVCAR-4 ovarian, 98.2%; in the test with SK-OV-3 ovarian, 100%. The growth with IGROV1 ovarian was 71.7%; with HS 578T breast, 107%; in the test on NCI/ADR-RES ovarian it was 84.5%.
Consider `CN1CCN(c2ccc(C(=O)/C=C/c3cc(F)cc(C(F)(F)F)c3)cc2)CC1`, for which the growth is 17.5% in the test on SR leukemia; 11.2% in the test on RPMI-8226 leukemia; 65.2% in the test with OVCAR-8 ovarian; 115% in the test with OVCAR-5 ovarian; 71.8% with OVCAR-4 ovarian; 109% with SK-OV-3 ovarian. Moreover, the growth in the test with IGROV1 ovarian was 77.9%; in the test on HS 578T breast, 100%; in the test on NCI/ADR-RES ovarian it was 59%.
